A number with no mark means an inactive call. The rule behind the calls is not given here.

In this assay the target is Pantothenate synthetase (Mycobacterium tuberculosis (strain ATCC 25618 / H37Rv)) (UniProt P9WIL5). Nature of the assay: Recombinant Mtb pantothenate synthetase (PanC) inhibitors, coupled enzyme, confirmatory (AID 375).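 Note: 0% = full reaction with vehicle and 100% = no enzyme background.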 As to conditions: coupled enzyme assay; at 10 µM, stronger effect = higher value.
Sequence of Pantothenate synthetase (Mycobacterium tuberculosis (strain ATCC 25618 / H37Rv)) (P9WIL5 whole entry, looked up): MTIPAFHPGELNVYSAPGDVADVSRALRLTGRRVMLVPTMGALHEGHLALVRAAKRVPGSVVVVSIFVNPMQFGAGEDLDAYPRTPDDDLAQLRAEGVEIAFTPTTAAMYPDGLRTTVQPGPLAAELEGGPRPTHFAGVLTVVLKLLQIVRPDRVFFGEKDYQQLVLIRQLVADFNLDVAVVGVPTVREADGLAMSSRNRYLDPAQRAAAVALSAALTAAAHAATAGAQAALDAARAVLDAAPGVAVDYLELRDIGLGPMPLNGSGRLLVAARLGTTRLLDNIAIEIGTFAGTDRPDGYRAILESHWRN
As to `CCOc1ccccc1C1NC(=O)NC(C)=C1C(=O)OC1CCCC1C` (configuration not stated), the inhibition (as a rule, the relative decrease from the control value, in per cent) is 2%. Regarding `c1ccc(C2(Cn3ccc4ccccc43)OCCO2)cc1`, the inhibition is 0%. Turning to `COc1cccc(-n2c(C)nc3c(cnn3-c3ccc(C)cc3)c2=O)c1`, the inhibition is 3%. Turning to `COc1cccc(Oc2ccc(N)cn2)c1`, the inhibition was 0%. Regarding `Nn1c(CSc2nc3ccccc3o2)nnc1CSc1nc2ccccc2o1`, the inhibition was 0%.

For `COC(=O)C1(C)NC(c2cccs2)C2C(=O)N(c3ccccc3F)C(=O)C21` (configuration not stated), the inhibition is 0%. Regarding `CC(O)CN(Cc1cccc(Cl)c1)CC(C)O` (configuration not stated), the inhibition is 5%.

The values are drawn from PubChem BioAssay.
